# Results reported in PubChem BioAssay (NCI).
# About 79,000 compounds went through this panel and 15% of them were active in at least one assay; those are over-represented in the sample as a whole. The source made the active and inactive calls. Cut-off read from the data, not from the text of the source: active = growth inhibition above about 70%; inactive = the rest.
# Test: NCI Yeast Anticancer Drug Screen. Data for the cln2 rad14 strain (AID 165);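 note: 0% = growth equal to vehicle treated cultures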
# Details: S. cerevisiae cln2 rad14 strain, at 5.0 µM (retest, dose inferred, filed as 0.5), stronger effect = higher value
# How it was run: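 Relative to vehicle controls, growth inhibition of compound-treated cln2 rad14 yeast was recorded.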
row,Compound,growth inhibition
1,CC(=O)Sc1ccc(Br)cc1,-1% (inactive)
2,CC(C)OCc1cccc2ccnc(COC(C)C)c12,-15% (inactive)
3,Nc1ccc2c(c1)C(=O)c1ccccc1-2,1% (inactive)
4,O=C1Nc2ccc([N+](=O)[O-])c3c([N+](=O)[O-])ccc1c23,0% (inactive)
5,Cc1ccc(NC(=O)Oc2ccc(C(C)(C)C)cc2Br)cc1NC(=O)Oc1ccc(C(C)(C)C)cc1Br,2% (inactive)
6,O=C1C(Cl)=C(Nc2ccc(S(=O)(=O)O)cc2)C(=O)c2ccccc21,12% (inactive)
7,N/C(=N\OC(=O)Nc1ccccc1)c1ccccc1,2% (inactive)
8,O=C1c2ccccc2C(=O)c2cc(N3C(=O)C=CC3=O)ccc21,53% (inactive)
9,CCCCN=C(c1ccc(O)cc1)c1ccc(OC)cc1O,-3% (inactive)
10,Cc1ccc(S(=O)(=O)c2cc(O)c(O)c3ccc(Br)cc23)cc1,-1% (inactive)
11,CC(C)(C)NC(=S)N/N=C/c1cc(Cl)cc(Cl)c1O,88% (active)
12,Oc1ccc2c(c1)OCC1c3ccccc3OC21 (stereo not given),23% (inactive)
13,OCCSC(=S)Nc1ccc(Cl)c(Cl)c1,0% (inactive)
14,CCCC[N-]CC(O)C[NH-].O=C(O)CC(=O)O.[Pt+2] (stereo not given),1% (inactive)
15,N=C(N)c1cccc(-c2ccc(-c3ccccc3)o2)c1,2% (inactive)
16,C#CC(CC(C)C)(CC(C)C)OC(=O)Nc1ccccc1,3% (inactive)
17,CCCCOc1ccc(-c2c(COC(=O)NC)c(COC(=O)NC)c(C)n2C)cc1,19% (inactive)
18,O=C(Nc1cccc2ccccc12)OCCCCCCl,-6% (inactive)
19,C=CCOc1ccc(/C=N/NC(N)=S)cc1,6% (inactive)
20,Fc1ccc2[nH]ccc2c1,9% (inactive)

row,Compound,growth inhibition
1,C=C1C(=O)[C@]23C[C@H]1CC[C@H]2[C@@]12CO[C@@H](O)[C@@H]1C(C)(C)[C@@H](O)C[C@@H]2OC3=O,-7% (inactive)
2,N#Cc1ccc([N+](=O)[O-])cc1C#N,-50% (inactive)
3,N=C(N)c1ccc(Oc2ccc(Oc3ccc(C(=N)N)cc3)cc2)cc1,50% (inactive)
4,CCC=Nc1c(O)cc(-c2ccccc2)n(C)c1=O,35% (inactive)
5,COc1ccc(CN2CCCN(Cc3ccc(OC)cc3OC)C2c2cc(Cl)ccc2O)c(OC)c1,0% (inactive)
6,CCN(CC)c1ccc(/C=C2/C[N+](C)(C)C/C(=C/c3ccc(N(CC)CC)cc3)C2=O)cc1,4% (inactive)
7,O=P1(Cc2ccccc2)c2ccccc2-c2ccccc21,-18% (inactive)
8,CN(C)CCCNc1cc(O)c2c(c1O)C(=O)c1ccccc1C2=O,-16% (inactive)
9,CCCCC#CC(=O)OCCCCC,-5% (inactive)
10,CCCCCCN(CCCCCC)CCC(=O)c1ccc2cc(Cl)c3ccccc3c2c1,3% (inactive)
11,CC(C)C1=C2CCC3(C)C(CCC4C5C6OCC5(CCC6(C)C)CCC43C)C2(C)CC1 (stereo not given),27% (inactive)
12,O=C(CC(O)(CC(=O)OCc1ccccc1)C(=O)OCc1ccccc1)OCc1ccccc1,11% (inactive)
13,CCc1c(C)[nH]c2c([N+](=O)[O-])cccc12,-6% (inactive)
14,CSc1ncc2c(n1)-c1ccccc1OC2NC1CC1 (stereo not given),26% (inactive)
15,CC(C)c1cc(O)c2c(c1O)C1CC3C(C)(C)CCC[C@]23C(=O)O1 (stereo not given in full),4% (inactive)
16,O=C1C(=O)c2cc(Br)cc([N+](=O)[O-])c2-c2ccc(Br)cc21,21% (inactive)
17,NSc1ccccn1,29% (inactive)
18,CCCCCCCCCCCCOC(=O)C[n+]1cccc(C(=O)Nc2ccccc2)c1,96% (active)
19,NC(=S)SCCC(=O)O,-3% (inactive)
20,O=C(O)Cc1ccc2c3c(cccc13)CC2,23% (inactive)

# Same assay, conditions: S. cerevisiae cln2 rad14 strain, at 50.0 µM (retest, dose inferred, filed as 5.0), stronger effect = higher value
row,Compound,growth inhibition
1,CC(=O)Sc1ccc(Br)cc1,40% (inactive)
2,CC(C)OCc1cccc2ccnc(COC(C)C)c12,87% (active)
3,Nc1ccc2c(c1)C(=O)c1ccccc1-2,7% (inactive)
4,O=C1Nc2ccc([N+](=O)[O-])c3c([N+](=O)[O-])ccc1c23,39% (inactive)
5,Cc1ccc(NC(=O)Oc2ccc(C(C)(C)C)cc2Br)cc1NC(=O)Oc1ccc(C(C)(C)C)cc1Br,11% (inactive)
6,O=C1C(Cl)=C(Nc2ccc(S(=O)(=O)O)cc2)C(=O)c2ccccc21,99% (active)
7,N/C(=N\OC(=O)Nc1ccccc1)c1ccccc1,38% (inactive)
8,O=C1c2ccccc2C(=O)c2cc(N3C(=O)C=CC3=O)ccc21,99% (active)
9,CCCCN=C(c1ccc(O)cc1)c1ccc(OC)cc1O,20% (inactive)
10,Cc1ccc(S(=O)(=O)c2cc(O)c(O)c3ccc(Br)cc23)cc1,97% (active)
11,CC(C)(C)NC(=S)N/N=C/c1cc(Cl)cc(Cl)c1O,93% (active)
12,Oc1ccc2c(c1)OCC1c3ccccc3OC21 (stereo not given),56% (inactive)
13,OCCSC(=S)Nc1ccc(Cl)c(Cl)c1,99% (active)
14,CCCC[N-]CC(O)C[NH-].O=C(O)CC(=O)O.[Pt+2] (stereo not given),7% (inactive)
15,N=C(N)c1cccc(-c2ccc(-c3ccccc3)o2)c1,67% (inactive)
16,C#CC(CC(C)C)(CC(C)C)OC(=O)Nc1ccccc1,96% (active)
17,CCCCOc1ccc(-c2c(COC(=O)NC)c(COC(=O)NC)c(C)n2C)cc1,85% (active)
18,O=C(Nc1cccc2ccccc12)OCCCCCCl,95% (active)
19,C=CCOc1ccc(/C=N/NC(N)=S)cc1,87% (active)
20,Fc1ccc2[nH]ccc2c1,47% (inactive)

row,Compound,growth inhibition
1,C=C1C(=O)[C@]23C[C@H]1CC[C@H]2[C@@]12CO[C@@H](O)[C@@H]1C(C)(C)[C@@H](O)C[C@@H]2OC3=O,95% (active)
2,N#Cc1ccc([N+](=O)[O-])cc1C#N,96% (active)
3,N=C(N)c1ccc(Oc2ccc(Oc3ccc(C(=N)N)cc3)cc2)cc1,80% (active)
4,CCC=Nc1c(O)cc(-c2ccccc2)n(C)c1=O,45% (inactive)
5,COc1ccc(CN2CCCN(Cc3ccc(OC)cc3OC)C2c2cc(Cl)ccc2O)c(OC)c1,50% (inactive)
6,CCN(CC)c1ccc(/C=C2/C[N+](C)(C)C/C(=C/c3ccc(N(CC)CC)cc3)C2=O)cc1,95% (active)
7,O=P1(Cc2ccccc2)c2ccccc2-c2ccccc21,96% (active)
8,CN(C)CCCNc1cc(O)c2c(c1O)C(=O)c1ccccc1C2=O,94% (active)
9,CCCCC#CC(=O)OCCCCC,-2% (inactive)
10,CCCCCCN(CCCCCC)CCC(=O)c1ccc2cc(Cl)c3ccccc3c2c1,88% (active)
11,CC(C)C1=C2CCC3(C)C(CCC4C5C6OCC5(CCC6(C)C)CCC43C)C2(C)CC1 (stereo not given),62% (inactive)
12,O=C(CC(O)(CC(=O)OCc1ccccc1)C(=O)OCc1ccccc1)OCc1ccccc1,-10% (inactive)
13,CCc1c(C)[nH]c2c([N+](=O)[O-])cccc12,-2% (inactive)
14,CSc1ncc2c(n1)-c1ccccc1OC2NC1CC1 (stereo not given),27% (inactive)
15,CC(C)c1cc(O)c2c(c1O)C1CC3C(C)(C)CCC[C@]23C(=O)O1 (stereo not given in full),61% (inactive)
16,O=C1C(=O)c2cc(Br)cc([N+](=O)[O-])c2-c2ccc(Br)cc21,92% (active)
17,NSc1ccccn1,84% (active)
18,CCCCCCCCCCCCOC(=O)C[n+]1cccc(C(=O)Nc2ccccc2)c1,99% (active)
19,NC(=S)SCCC(=O)O,-4% (inactive)
20,O=C(O)Cc1ccc2c3c(cccc13)CC2,77% (active)
